From PubChem
Most compounds without a hit are left out; they make up all but 8% or so of the library.
HT1080 IDH1KD tx – HT-1080 IDH1 knockdown cell toxicity (counter line). HT-1080 IDH1 knockdown viability, ATP luminescence, 48 h. hit rate 2% among 360,000. Potency, µM (highest dose often 46.1 µM), usual class: cytotoxic
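CellTiter-Glo luminescence after 48 h compound exposure at 37 degrees C of IDH1-knockdown HT-1080 cells in 5% FBS RPMI. %Activity scaled between DMSO wells and cell-free media wells, with curves fitted and assigned curve classes.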
SW480 rereplic – DNA re-replication induction in SW480 cells; SW480 DNA re-replication, Hoechst DNA content imaging, 48 h; Potency, µM (series often up to 46.1 µM), hits mostly activators; hit rate 1.8% among 340,000; AID 624297; also: nearly all actives have a fitted effect of over 55% in size
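Per well, 250 cells were exposed to pinned compound for 48 hr. Nuclear DNA was visualised with Hoechst (40 min, 37 C) and total object intensity recorded by fluorescence scanning.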
KB-3-1 tox – kills parental KB-3-1 adenocarcinoma cells; Potency, µM (doses to about 46.1 µM), most hits filed as cytotoxic; hit rate 1.4% among 400,000; AID 1347075; KB-3-1 viability, CellTiter-Glo ATP luminescence, 72 h; also: nearly all actives have a fitted effect of over 60% in size
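Viability of parental KB-3-1 cells, measured by CellTiter-Glo luminescence, followed a 72 h incubation at 37 °C with pinned compounds in phenol-red-free DMEM containing 10% FBS.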
MCF10A rereplic – induces DNA re-replication in MCF 10a normal breast cells; MCF 10A DNA re-replication, Hoechst nuclear intensity, 48 h; Potency, µM (highest dose often 46.1 µM), actives largely listed as activators; hit rate 2.9% among 350,000; also: nearly all actives have a fitted effect of over 50% in size
KB-V1 cytotox – KB-V1 MDR subline cytotoxicity. KB-V1 MDR cells viability, CellTiter-Glo, 72 h. hit rate 3.4% among 400,000. Potency, µM (top dose mostly 46.1 µM), most hits filed as cytotoxic. AID 1347076; also: nearly all actives have a fitted effect of over 60% in size
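Following 72 h at 37 degrees C with compound, KB-V1 cell viability was read by CellTiter-Glo luminescence, medium being phenol-red-free DMEM plus 10% FBS; concentration-response parameters came from normalized, curve-fitted qHTS data.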
HT1080-NT tox – kills 2HG-producing HT-1080-NT fibrosarcoma cells. HT-1080-NT fibrosarcoma viability, CellTiter-Glo ATP luminescence, 48 h. hit rate 1.6% among 360,000. Potency, µM (highest dose often 46.1 µM), most hits filed as cytotoxic;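 also: NT is the 2HG producing partner of a matched IDH1 knockdown line; nearly all actives have a fitted effect of over 55% in size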
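Viability by CellTiter-Glo luminescence after 48 h compound exposure at 37C of HT-1080-NT cells (750/well, RPMI, 5% FBS). % activity scaled between DMSO wells and medium-only wells, then curve-fitted and categorized by curve class.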
Numbers stand for hits; ! = repeats disagree. Calls follow the shape of the dose curve; as a rule, active = well fitted curve in the direction sought with a large enough effect; inconclusive = small, poorly fitted or top-dose-only effect, or another doubt; inactive = no such curve, though single readings can be large; an effect the other way counts as inactive or inconclusive.

`Cc1ccc(NC(=O)c2cc(S(=O)(=O)N3CCC(C)CC3)cn2C)cc1Cl` gave KB-3-1 tox inactive and KB-V1 cytotox inactive.
O=[N+]([O-])c1cc(Cl)cc(/C=N\Nc2ccccn2)c1O was read as HT1080 IDH1KD tx inconclusive, SW480 rereplic 3.7µM, KB-3-1 tox inconclusive, MCF10A rereplic inconclusive, KB-V1 cytotox inactive and HT1080-NT tox inconclusive.
`Cc1cccn2c(=O)c3cc(C#N)c(=N)n(CCCN4CCOCC4)c3nc12` gave HT1080 IDH1KD tx inactive, SW480 rereplic 4.1µM, KB-3-1 tox inconclusive, MCF10A rereplic inconclusive, KB-V1 cytotox inactive and HT1080-NT tox inactive.
Cc1cccc2c3c([nH]c12)C(=O)CC(C)(C)S3 was read as HT1080 IDH1KD tx inactive, SW480 rereplic inactive, KB-3-1 tox inactive, MCF10A rereplic inactive, KB-V1 cytotox inactive and HT1080-NT tox inactive.
Cc1ccc(NC(=O)/C(C#N)=C(\N)C(Cl)(Cl)Cl)nc1 was read as HT1080 IDH1KD tx inconclusive, SW480 rereplic inactive, KB-3-1 tox 18µM, MCF10A rereplic 18µM, KB-V1 cytotox inconclusive and HT1080-NT tox inconclusive.
For CC(C)(C)OC(=O)[C@H](Cc1ccccc1)NC(=O)c1nc[nH]c1C(=O)NC1CCN(C(=O)OC(C)(C)C)CC1 the results were HT1080 IDH1KD tx inconclusive, SW480 rereplic inactive, KB-3-1 tox inconclusive, MCF10A rereplic inactive, KB-V1 cytotox inconclusive and HT1080-NT tox inconclusive.
CCc1ccc(NS(=O)(=O)c2cc(-c3cnc(C4CC4)o3)ccc2C)cc1 was read as KB-3-1 tox inactive and KB-V1 cytotox inconclusive.
`Cc1ccc(S(=O)(=O)Oc2ccccc2/C=C2\SC(=O)NC2=O)cc1` gave HT1080 IDH1KD tx inactive, SW480 rereplic inactive, KB-3-1 tox inactive, MCF10A rereplic inactive, KB-V1 cytotox inactive and HT1080-NT tox 21µM.
For CC[C@](C)(CN(C)C)OC(=O)c1ccccc1 the results were SW480 rereplic inactive and MCF10A rereplic inactive.
`CCOC(=O)c1ccccc1NC(=O)c1ccc(Cl)c(S(=O)(=O)N2CCOCC2)c1` gave HT1080 IDH1KD tx inactive, SW480 rereplic inactive, KB-3-1 tox inactive, MCF10A rereplic inactive, KB-V1 cytotox 7.31µM and HT1080-NT tox inactive.
`CCOC(=O)N1CCN(C(=O)/C(=C/c2ccc(OC)c(OC)c2)NC(=O)c2ccccc2)CC1` gave HT1080 IDH1KD tx inactive, SW480 rereplic inconclusive, KB-3-1 tox inactive, MCF10A rereplic inactive, KB-V1 cytotox inactive and HT1080-NT tox inactive.
Screening O=c1[nH]c(=O)n([C@H]2C[C@H](O)[C@@H](CO)O2)cc1F returned HT1080 IDH1KD tx 0.73µM, SW480 rereplic inconclusive, KB-3-1 tox inconclusive, MCF10A rereplic inactive, KB-V1 cytotox inconclusive and HT1080-NT tox 0.46µM.
For CCn1c2ccccc2c2cc(NC(=O)CNCc3ccccc3OC)ccc21 the results were HT1080 IDH1KD tx 6.51µM, SW480 rereplic 7.31µM, KB-3-1 tox inconclusive, MCF10A rereplic 7.31µM, KB-V1 cytotox inconclusive and HT1080-NT tox 3.66µM.
O=C(COC(=O)c1c2c(nc3ccccc13)CCCC2)Nc1ccc2c(c1)OCO2 was read as HT1080 IDH1KD tx inconclusive, SW480 rereplic inactive, KB-3-1 tox inconclusive, MCF10A rereplic inactive, KB-V1 cytotox inconclusive and HT1080-NT tox inconclusive.
Screening CCN(c1cccc(C)c1)S(=O)(=O)c1ccc2[nH]cc(C(=O)NCCCOC)c(=O)c2c1 returned KB-3-1 tox inactive and KB-V1 cytotox inconclusive.
For COc1ccc(NC(=O)C#Cc2ccccc2)cc1OC the results were HT1080 IDH1KD tx 18.4µM, SW480 rereplic inactive, KB-3-1 tox 18.4µM, MCF10A rereplic inactive, KB-V1 cytotox inconclusive and HT1080-NT tox inconclusive.
`O=C(Nc1ccccc1F)c1coc(=O)c(Br)c1` gave HT1080 IDH1KD tx inactive, SW480 rereplic inconclusive, KB-3-1 tox inactive, MCF10A rereplic inconclusive, KB-V1 cytotox inactive and HT1080-NT tox inactive.
`COCCn1c(SCC(=O)c2ccc(OC)cc2)nc2cc(C(=O)NC3CCCC3)ccc2c1=O` gave KB-3-1 tox inactive and KB-V1 cytotox inactive.
Screening COC(=O)c1sccc1S(=O)(=O)N(CC(=O)NCc1ccccc1)c1ccccc1 returned KB-3-1 tox inactive and KB-V1 cytotox inactive.
For O=C1CN(c2nc(-c3ccccc3)c3cc(Cl)ccc3n2)c2ccccc2N1 the results were HT1080 IDH1KD tx inactive, SW480 rereplic inconclusive, KB-3-1 tox inactive, MCF10A rereplic inactive, KB-V1 cytotox inactive and HT1080-NT tox inactive.
`Cc1cc(C)n(-c2nc3cc(Cl)ccc3nc2Nc2ccc(CC(=O)O)cc2)n1` gave KB-3-1 tox inactive and KB-V1 cytotox inactive.
`O=c1[nH]c2c(=O)[nH]cnc2nc1-c1ccccc1` gave HT1080 IDH1KD tx inactive, SW480 rereplic inconclusive, KB-3-1 tox inactive, MCF10A rereplic inconclusive, KB-V1 cytotox inactive and HT1080-NT tox inactive.
For Cc1cccc(CSC2=NCCN2C(=O)c2ccc(S(=O)(=O)N(C)C)cc2)c1 the results were HT1080 IDH1KD tx inactive, SW480 rereplic 29µM, KB-3-1 tox inactive, MCF10A rereplic inactive, KB-V1 cytotox inactive and HT1080-NT tox inactive.
For O=c1cc(C(F)(F)F)[nH]c2ccccc12 the results were HT1080 IDH1KD tx inactive, SW480 rereplic inactive, KB-3-1 tox inactive, MCF10A rereplic inactive, KB-V1 cytotox inactive and HT1080-NT tox inconclusive.
COc1ccc(C(=O)N2CC(=O)Nc3ccc(C)cc3C2c2ccccc2)cc1OC (stereo not drawn) was read as KB-3-1 tox inactive and KB-V1 cytotox inactive.
Screening COc1ccc(CCc2ccc3ccccc3n2)cc1 returned HT1080 IDH1KD tx inactive, SW480 rereplic inactive, KB-3-1 tox inactive, MCF10A rereplic 18µM, KB-V1 cytotox inactive and HT1080-NT tox inactive.
For COc1cc(-c2nc3ccc4ccccc4c3c3c2CCC3)cc(OC)c1O the results were HT1080 IDH1KD tx inconclusive, SW480 rereplic inconclusive, KB-3-1 tox inconclusive, MCF10A rereplic 15µM, KB-V1 cytotox inconclusive and HT1080-NT tox inconclusive.
`CN(C)c1ccc(C(=O)c2ccc(N(C)C)c3ccccc23)cc1` gave HT1080 IDH1KD tx 0.026µM, SW480 rereplic 0.41µM, KB-3-1 tox 0.092µM, MCF10A rereplic 0.21µM, KB-V1 cytotox inconclusive and HT1080-NT tox inconclusive.
